An excerpt weighted towards active compounds, which were near 15% of everything screened.
Pf growth 96h = inhibits malaria parasite growth, 96 h. P. falciparum luciferase reporter growth, 96 h. Potency, µM (top dose mostly 28.7 µM), without a hit: at the highest dose activity change, negative = inhibition, most hits filed as inhibitors. 320,000 tested, 6.9% active. AID 504834; note: potency is the fitted concentration of half-maximal effect; % is set by controls: 0 for no effect and ±100 for the full control effect
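Plates of compound plus infected erythrocytes (2% hematocrit, 0.05% parasitemia final) incubate 96 hours, 37 C, 5% CO2. Detection reagent added; reduced luminescence from the parasites' luciferase reporter flags inhibition.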
SARS PLP yeast = SARS-CoV PLP inhibition in yeast. S. cerevisiae expressing SARS-CoV PLpro, growth rescue. Potency, µM (highest dose often 32.9 µM), for the others: at the highest dose activity, positive = growth rescue, hits mostly activators. 330,000 tested, 0.19% active; calls by dose curve; note: potency is the fitted concentration of half-maximal effect; 0% is about no effect; nearly all actives have a fitted effect of over 55% in size
HCV inhibitor = HCV inhibition | 340,000 tested, 3.4% active | Potency, µM (doses to about 41.8 µM), inactives show at the highest dose activity change, negative = inhibition, most hits filed as inhibitors | Huh7.5.1 HCVcc-Cre infection, luciferase reporter, 44 h | AID 651820; note: potency is the fitted concentration of half-maximal effect; % is set by controls: 0 for no effect and ±100 for the full control effect
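Antiviral activity was scored by luciferase reporter output from cells infected with HCVcc-Cre (~0.5 moi) in presence of compound, 44 h infection period, cells seeded 1,000/well 4 h prior.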
Sm TGR block = S. mansoni TGR enzyme inhibition. Q962Y6. purified TGR, DTNB reduction, TNB absorbance 405 nm. Potency, µM (top dose mostly 114 µM), inactives show top-dose activity change, negative = inhibition, usual class: inhibitors. 360,000 tested, 3% active. AID 485364; note: potency is the fitted concentration of half-maximal effect; % is set by controls: 0 for no effect and ±100 for the full control effect; nearly all actives have a fitted effect of over 60% in size
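TGR 20 nM + NADPH 100 uM (dispensed conc.), cpd preinc 15 min RT; start with NADPH (500 uM addition) then DTNB (15 mM addition). Kinetic TNB absorbance, 405 nm filter. Four-parameter Hill fit across titration.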
HCMV inh = blocks human cytomegalovirus replication; HFF cells, HCMV-luciferase reporter, 72 h; hits give low values; 410,000 tested, 4.5% active; activity change, negative = inhibition, % at 57.5 µM; in the data active = activity change below about -60%; inconclusive = no clear call, values can overlap the other calls; inactive = above about -39%; note: % is set by controls: 0 for no effect and ±100 for the full control effect
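Screen run at 2 compound doses on HFFs infected with reporter HCMV, MOI 1 PFU/cell. Luciferase activity from cell lysates at 72 h post infection gave inhibition relative to buffer-only and Salinomycin wells.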
Pf growth 48h = inhibits P. falciparum growth in the first generation, 48 h | 310,000 tested, 5.9% active | AID 504832 | Potency, µM (titrated, usually from 28.7 µM), for the others: at the top dose activity change, negative = inhibition, usual class: inhibitors | P. falciparum luciferase growth in erythrocytes, 48 h; note: potency is the fitted concentration of half-maximal effect; % is set by controls: 0 for no effect and ±100 for the full control effect
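A one-generation exposure of luciferase-tagged malaria parasites in RPMI 1640/Albumax erythrocyte culture, 37 C and 5% CO2. Inhibition is inferred from decreased luminescence after adding detection reagent.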
* marks the source's active call; other numbers are inactive results; ? = inconclusive; · = no result shown; [ ] = remark or other dose. Unless noted, calls come from the whole dose curve; as a rule, active = well fitted curve in the direction sought with a large enough effect; inconclusive = small, poorly fitted or top-dose-only effect, or another doubt; inactive = no such curve, though single readings can be large; an effect the other way counts as inactive or inconclusive.

SMILES	Pf growth 96h	SARS PLP yeast	HCV inhibitor	Sm TGR block	HCMV inh	Pf growth 48h
CCOc1cc(/C=C2\C(=O)NC(=O)N(CCc3ccc(F)cc3)C2=O)ccc1O	-10.5%	-0.5%	19.8%	?	-1.2	19.3%
COC(=O)[C@]1(C#N)CC(=O)N([C@H](c2ccccc2)[C@@H](O)c2ccccc2)[C@@H]1c1ccccc1	·	·	·	·	-17.7	·
CCOc1ccc(CCNC(=O)C2CCC(=O)N2CCc2ccccc2)cc1OCC (stereo not given)	13.1µM*	3.6%	?	-4.1%	-10.6	·
O=C(Nc1nccs1)c1ccc(COc2c(F)c(F)cc(F)c2F)cc1	24.6%	-0.9%	?	-3.2%	59.5	?
N#Cc1cnn2c(=O)[nH]cnc12	·	·	·	·	28.6	·
CC(C)c1ccc(S(=O)(=O)NCc2ccc3c(c2)CCN3C(=O)c2ccccc2)cc1	·	·	·	-11.7%	-66.2*	·
CN(CC(=O)Nc1ccccc1C(F)(F)F)Cc1c(O)ccc2ccccc12	4.2%	-4.5%	5.9%	1µM*	3.6	17.7%
COc1ccc(S(=O)(=O)N(C)C)cc1NC(=O)CN1CCN(C(=O)C2CC2)CC1	-15.8%	-0.2%	10µM*	-17.5%	-7.6	-24.2%
CC(C)NC(=O)N(C)C[C@@H]1Oc2c(NC(=O)C3CCOCC3)cccc2C(=O)N([C@@H](C)CO)C[C@H]1C	·	1.8%	4.6%	·	12.7	·
Cc1ccc2nc(-c3ccc(NC(=S)NC4CC(C)(C)NC(C)(C)C4)cc3)sc2c1	375.0%	-10.1%	?	-27.3%	-102.0*	169.3%
O=C(COc1ccccc1)N=C1SC2CS(=O)(=O)CC2N1Cc1ccccc1 (stereo not given)	13.1µM*	?	-16.0%	-6.5%	-5.8	?
CC(=O)N1CCc2c(sc3c2c(=O)n(-c2ccccc2)c(=O)n3CC(=O)c2ccc(F)cc2)C1	·	·	·	6.4%	17.8	·
CCOC(=O)C1NN=C(C(=O)c2ccc(C)cc2)C1c1ccc(C)cc1 (stereo not given)	10.4µM*	-12.6%	4.1%	1.3%	-29.2	?
CC(=O)Nc1ccc(NC(=O)c2cc(-c3cc(C)cc(C)c3O)n[nH]2)cc1	?	0.8%	8.91µM*	-13.3%	?	11.7µM*
O=C1CC(c2ccco2)=Nc2ccccc2N1	-0.1%[5.75 µM]	6.8%	7.8%	44.7µM*	-15.9	20.0%
CN(C)S(=O)(=O)c1ccc(Cl)c(NC(=O)CSc2nc3ccccc3c(=O)n2CCCN2CCOCC2)c1	10.4µM*	12.2%	?	-9.1%	-31.5	?
COC(=O)[C@@H](Cc1c[nH]c2ccccc12)NC(=O)CNC(=O)c1ccccc1OC	6.6%	-1.0%	-11.0%	-12.0%	82.6	15.6%
COc1ccccc1NC(=O)COC(=O)c1cc2ccccc2cc1O	21.4%	6.9%	6.5%	1.9%	0.0	?
Oc1ccc(/C=N/N2CCN(C3c4ccccc4-c4ccccc43)CC2)cc1	31.9%	1.0%	4.7%	0.5%	-33.6	36.9%
Nc1ccc(C(=O)N/N=C\c2ccc(OC(=O)c3ccccc3Cl)cc2)cc1	15.1%	5.1%	-8.1%	-2.4%	-11.3	33.7%
C=C1C(=O)O[C@H]2[C@H]1[C@H](OC(=O)/C(C)=C\C)C[C@]1(CO1)[C@@H]1[C@H](OC(C)=O)C=C(C)[C@]21O	·	·	-31.1%	·	-17.9	·
COc1cccc(/C=C2\SC(=S)N(CCCC(=O)Nc3ccc(C(=O)O)cc3)C2=O)c1	8.28µM*	?	-11.3%	-23.5%	-79.8*	?
c1ccc(C[n+]2cccc(-c3ccccc3)c2)cc1	0.657µM*	1.9%	-16.5%	0.5%	-72.4*	2.08µM*
Cc1ccc2c(CN3CCN(c4ccccc4)CC3)cc(=O)oc2c1	·	·	·	·	-15.9	·
CCOC(=O)N1CCN(C(=O)C2CCN(S(=O)(=O)CC)CC2)CC1	1.65µM*	-1.5%	8.3%	3.2%	-1.1	2.0%
Cn1c(SCC(=O)Nc2ccc(Br)cc2)nc(O)cc1=O	12.1%	3.0%	17.1%	7.8%	82.7	-3.1%
